# Bioassay records: PubChem BioAssay, The Scripps Research Institute Molecular Screening Center
# FBW7 activator: human FBW7 E3 ligase activation, primary screen | Q969H0 | normalized activity (activation), % at 26.1 µM | hit rate 0.13% among 650,000 | AlphaScreen FBW7–phospho-cyclin E peptide binding, activator screen | AID 1259310; in the data active = normalized activity above about 1.9%;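 also: purified mutant Fbw7 with reduced substrate affinity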
# TEAD-YAP block: TEAD-YAP interaction inhibition; inhibition, % at 9.12 µM; HEK-TIYL cells, TEAD-Gal4/YAP UAS-luciferase luminescence; AID 1259422; hit rate 1.4% among 640,000; in the data active = inhibition above about 32%;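 also: 0% = median of test compound wells and 100% = reference inhibitor wells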
# MITF primary: inhibitors of human MITF. AlphaScreen MITF homodimerization, bead proximity signal. inhibition, % at 2.6 µM. hit rate 0.91% among 650,000. AID 1259374; in the data active = inhibition above about 50%;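 also: 0% = vehicle wells with protein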
# GPR151 ag: activators of human GPR151; activation, % at 11.2 µM; Q8TDV0; hit rate 1% among 650,000; PathHunter beta-arrestin GPR151 cells, luminescence; AID 1508602; in the data active = activation above about 4.9%;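 also: 0% = median of compound wells and 100% = cells with positive control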
# Target sequence (Q8TDV0 whole entry, looked up): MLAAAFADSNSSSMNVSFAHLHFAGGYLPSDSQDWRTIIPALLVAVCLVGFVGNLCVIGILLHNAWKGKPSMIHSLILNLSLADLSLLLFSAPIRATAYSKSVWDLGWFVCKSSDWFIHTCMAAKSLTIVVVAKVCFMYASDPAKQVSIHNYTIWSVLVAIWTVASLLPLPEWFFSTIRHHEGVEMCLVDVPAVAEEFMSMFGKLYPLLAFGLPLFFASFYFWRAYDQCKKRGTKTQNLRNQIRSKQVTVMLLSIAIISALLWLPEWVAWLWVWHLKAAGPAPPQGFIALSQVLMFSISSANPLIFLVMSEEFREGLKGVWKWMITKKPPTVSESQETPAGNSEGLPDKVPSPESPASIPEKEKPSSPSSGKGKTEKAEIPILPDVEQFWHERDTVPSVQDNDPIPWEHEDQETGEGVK
# MITF confirm: confirmation of human MITF inhibitors. shares compounds with MITF primary. AlphaScreen MITF homodimerization, biotin/His-MITF beads. inhibition, % at 2.6 µM. hit rate 16% among 4,700. AID 1259372;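 active = inhibition above a cutoff derived from the DMSO control wells, cut at about 28% in these data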;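 also: 0% = MITF dimer wells with DMSO only; inhibitors lower the bead chemiluminescence by keeping MITF from dimerizing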
# AS interf DR: AlphaScreen optical interference, dose response counter-screen; shares compounds with MITF primary; hit rate 6% among 480; IC50, µM; AlphaScreen optical interference counterscreen, cell-free; AID 1259373; call rule not given here
# AlphaScreen intf2: optically interferes with AlphaScreen signal; inhibition, % at 2.6 µM; LysRS AlphaScreen counterscreen, signal interference, triplicate; shares compounds with MITF primary; hit rate 7.6% among 4,700;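 active = inhibition above a cutoff derived from the DMSO control wells, cut at about 30% in these data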
# * = called active by the depositor; . = no result shown. Only some compounds are listed: those with a hit (about 3.4% of all), similar ones and a draw of the others.
SMILES,FBW7 activator,TEAD-YAP block,MITF primary,GPR151 ag,MITF confirm,AlphaScreen intf2,others
COc1cccc(C=O)c1OCc1ccc(Br)cc1,0.1,-8.2,-9.0,-2.1,.,.,
Clc1cccc(CN2CCN(Cc3ccco3)CC2)c1,0.1,-6.7,71.7*,2.0,5.5,7.8,
O=C(Nc1nc(-c2ccc(F)cc2)cs1)c1cc2cc(Br)cc(Br)c2oc1=O,0.3,2.8,100.5*,-0.6,2.3,-8.7,
O=C(CC1CCCC1)NCC1Cc2c(F)ccc(-c3ccncc3)c2O1 (stereo unspecified),-0.1,0.5,6.7,-0.4,.,.,
O=C(COC(=O)c1cc(=O)c2ccccc2o1)NCc1ccccc1,-0.1,0.4,3.5,-0.6,.,.,
O=C(NCc1ccccc1)N1CCN2C(=O)[C@H]3CCCN3C(=O)[C@H]2C1,-0.2,11.2,76.3*,-0.7,68.5*,-10.7,AS interf DR=>6.48
CCN1CCN(C(=O)Nc2cc(C)ccc2OC)CC1,0.0,-3.1,8.4,-0.4,.,.,
c1ccc(-c2nn3cnnc3c3ccccc23)cc1,-0.2,-14.9,6.3,1.1,.,.,
COCCCNCCCOc1ccc(C(C)(C)c2ccccc2)cc1,-0.1,4.8,76.2*,0.2,2.1,4.9,
COc1cc(/C=C/C(=O)OCC(=O)c2cc(C)n(Cc3ccco3)c2C)ccc1OCC#N,0.1,3.2,-1.8,-0.8,.,.,
Cc1ccc(-c2nc(CSCC(=O)NCCC(C)C)c(C)o2)cc1,-0.4,5.0,-4.1,0.3,.,.,
COc1ccccc1OC/C(O)=C(\C#N)c1nc2ccccc2[nH]1,0.0,3.8,-2.2,1.4,.,.,
COC(=O)Nc1nc2ccc(S(=O)c3ccccc3)cc2[nH]1 (stereo unspecified),0.0,.,7.9,0.8,.,.,
O=C(NCCCc1ccccc1)C1CCN(C(=O)N2CCOc3ccc(Cl)cc32)CC1,0.1,8.0,6.5,3.6,.,.,
O=C(c1cc(=O)c2ccccc2o1)N1CCCC1,0.4,16.3,0.9,1.0,.,.,
Nc1nc(Nc2ccccc2)nc2nc[nH]c12,0.4,-2.3,60.4*,0.1,2.3,12.4,
CCOc1ccccc1N1CCN(C(=O)C2CCN(Cc3cccs3)CC2)CC1,-0.2,3.0,50.7*,0.7,11.0,17.3,
O=C(O)c1cccc(-n2cccc2/C=C2/NC(=O)N(c3ccc(Cl)cc3)C2=O)c1,-0.1,-8.1,60.9*,-0.2,35.5*,9.6,AS interf DR=>6.48
CN(c1cccc(NS(=O)(=O)c2ccc([N+](=O)[O-])cc2)c1)S(C)(=O)=O,0.1,12.6,50.8*,-1.7,33.9*,7.2,AS interf DR=>6.48
CCOC(=O)CNC(=O)OC1C(=O)c2cc(OC)ccc2O[C@H]1c1ccc(OC)c(Br)c1 (stereo partly specified),-0.2,.,-9.2,0.3,.,.,
COc1ccc(C(=O)N/N=C/c2ccc(O)c(O)c2)cc1Br,0.0,-12.7,-17.7,-0.9,.,.,
COC(=O)C(C)CN1CCN(C)CC1 (stereo unspecified),-0.2,-3.2,59.7*,0.1,-22.9,-6.4,
Cc1nc2c(C(=O)NC3CCCC3)cnn2c(C)c1Cc1ccc(F)cc1,-0.1,-4.5,-10.4,1.5,.,.,
CC(C)C/C=N/NC(=O)c1ccc2c(c1)NC(=O)C(C)(C)O2,0.0,-13.2,59.6*,-0.3,9.1,12.6,
CC(C)NC(=O)C1CCN(Cc2ccccc2Cl)CC1,-0.2,4.1,53.8*,0.0,-9.6,-5.6,
SMILES,FBW7 activator,TEAD-YAP block,MITF primary,GPR151 ag,MITF confirm,AlphaScreen intf2,others
CCOC(=O)N1CCN(C(=O)CCCNC(=O)Cn2cnc3sc4c(c3c2=O)CCCC4)CC1,0.1,2.2,-2.5,-0.6,.,.,
Cc1cc(C)c2nc(NC(=O)CN3C(=O)c4ccccc4C3=O)sc2c1,-0.3,-4.2,-12.8,-1.1,.,.,
CN(C1CCCCC1)S(=O)(=O)c1ccccc1NC(=O)c1ccc[nH]c1=O,0.0,-2.0,12.9,0.2,.,.,
Nc1ncc(-c2ccco2)nc1N1CCC(C(=O)O)CC1,-0.5,6.8,73.1*,0.5,21.6,12.2,
Cc1ccc(C(=O)N2CCN3C(=O)[C@H]([C@@H](C)OCc4ccccc4)NC(=O)[C@H]3C2)cc1,0.1,2.6,4.7,1.5,.,.,
NNC(=O)c1cc(-c2ccco2)nn1-c1ccc(Cl)cc1,-0.1,-7.3,-5.5,-0.6,.,.,
CC1CC(C)CN(CCCNC(=O)CN(C)c2nnc(N3CCCC3=O)s2)C1 (stereo unspecified),-0.2,-6.1,-7.1,1.9,.,.,
COc1cc(OC)cc(C(=O)NCc2ccc(S(N)(=O)=O)cc2)c1,0.3,6.2,21.1,-2.2,.,.,
CN(C)CCCN(CCCN(C)C)Cc1ccc(F)c(F)c1,0.0,-1.0,56.0*,-0.2,-12.0,-0.9,
COc1cc(C(=O)N2CCN(Cc3cccnc3)CC2)cc(OC)c1OC,0.5,-3.4,54.0*,-0.4,2.1,0.1,
c1ccc(CN2CCN(CCOCCOc3ccccc3)CC2)cc1,0.3,2.6,82.6*,2.8,8.8,8.7,
CCOc1ccccc1-n1c(CNc2ccc(C)cc2)nnc1SCC(N)=O,0.7,-6.4,-0.6,-0.3,.,.,
CCOc1ccc(CN(CCc2ccc3c(c2)OCO3)Cc2cc(OC)c(OC)cc2OC)cc1,-0.2,-2.5,45.1,-0.1,.,.,
O=C(CSc1nnc(-c2ccco2)c(-c2ccco2)n1)Nc1cccc(C(=O)O)c1,-0.1,0.7,26.0,0.8,.,.,
O=c1c2c3c(sc2nc2n1CCCCC2)CCC3,0.0,-25.8,70.6*,0.3,-5.3,0.2,
O=C(CNC1CCCC1)Nc1ccc(CN2CCCCC2)cc1,0.0,-6.2,64.7*,0.7,3.1,16.0,
Cc1ccc(NC(=O)CSc2nc3ccsc3c(=O)n2-c2ccc(Cl)cc2)cc1Cl,0.1,9.1,-3.7,-1.4,.,.,
CCOC(=O)c1c(C)[nH][n+]2c(C(=O)OCC)c(C)nn12,0.0,5.8,10.3,0.4,.,.,
COc1ccc(C(=O)N2CCN(Cc3cccc(Br)c3)CC2)cc1,0.1,-1.9,51.4*,0.4,6.4,13.5,
COC(=O)c1ccc(NC(=O)CC2C(=O)N(c3ccc(F)cc3)C(=S)N2CCc2ccc(OC)c(OC)c2)cc1 (stereo unspecified),0.3,-7.8,-0.1,0.6,.,.,
O=C(OC1CCOC1=O)c1ccc(S(=O)(=O)NCc2ccco2)cc1 (stereo unspecified),0.1,5.7,53.4*,0.8,52.4*,-8.3,AS interf DR=>7.1
CCOc1ccccc1CN(CCc1ccc2c(c1)OCO2)Cc1cccnc1,0.4,-7.0,78.1*,0.4,4.9,10.9,
CN(C)CC(=O)Nc1cc(N(C)C)nc2ccccc12,-0.2,-1.3,61.5*,3.7,6.5,-4.6,
Cc1nc(NC(=O)c2ccccc2)sc1C(=O)N1CCCCC1,0.0,-28.0,6.5,-3.2,.,.,
Cc1ccc2c(c1)/C(=C/c1ccc([N+](=O)[O-])cc1)c1cccnc1-2,0.0,8.4,5.2,1.3,.,.,
CC(=O)C1=C(O)C(=O)N(CCCO)C1c1cccc([N+](=O)[O-])c1 (stereo unspecified),0.1,2.8,21.6,-1.2,.,.,
OC(CNc1ccccc1)Cn1ccc2ccccc21 (stereo unspecified),-0.3,-6.4,52.4*,1.2,12.7,25.1,
